These results are taken from the supplement of paper PMC7411054.

Common to all, as to conditions: treatment time: 24 h
For assay [1], the system named is A549-ACTB-RAB5A. The assay can be described thus: lowest phenotypically active concentration; higher = less potent. In short, it runs like this: (§1)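 The reporter lines, fifteen in total and built by gene editing in A549, HepG2 and WPMY1 cells, used BFP for segmentation alongside GFP and RFP/FusionRed markers. Each was treated at 0.3, 1, 3 or 9 µM for 24 h in four wells and then imaged live, with live-cell features normalised to solvent control wells. Deviation meant ≥3 of 4 wells beyond the 95th percentile of control Euclidean distances; reproducibility meant a median replicate Pearson correlation above the 95th percentile of non-replicates. Only conditions meeting both were scored as phenotypically active.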

The subject of assay [2] is A549-GM130-SQSTM1. The assay is described as above. In short, it runs like this:
as §1

Assay [3] has as its system HepG2-ACTB-RAB5A. The assay is described as above. In short, it runs like this:
as §1

Assay [4] relates to WPMY1-GM130-SQSTM1. The assay is described as above. In short, it runs like this:
as §1

Assay [5] deals with A549-ACTB-RAB5A. The assay can be described thus: phenotypically active (imaging signature differs from DMSO and reproducible) at any of 0.3-9 uM (binary (1 = active, 0 = inactive)); higher = active. In outline:
as §1

Another assay relates to A549-CANX-COX4. The description is as above. In short, it runs like this: as §1
Assay [6] relates to A549-GM130-SQSTM1. The description is as above. In outline:
as §1

A further assay relates to A549-TP53BP1-CLTA. Described as above. In outline: as §1
Assay [7] concerns A549-TUBA1B-RELA. The description is as above. In short, it runs like this:
as §1

Assay [8] concerns HepG2-ACTB-RAB5A. Described as above. In short, it runs like this: as §1
The next assay relates to HepG2-CANX-COX4. The description is as above. In outline: as §1
The test system of another assay is HepG2-GM130-SQSTM1. The assay is described as above. In outline:
as §1

Another assay concerns HepG2-TP53BP1-CLTA. The assay is described as above. In short, it runs like this:
as §1

A further assay has as its system HepG2-TUBA1B-RELA. The assay is described as above. In short, it runs like this:
as §1

The test system of another assay is WPMY1-ACTB-RAB5A. The assay is described as above. In short, it runs like this: as §1
For the next assay, the system named is WPMY1-CANX-COX4. The assay is described as above. In outline:
as §1

Assay [9] concerns WPMY1-GM130-SQSTM1. The description is as above. In outline: as §1
For another assay, the system named is WPMY1-TP53BP1-CLTA. The description is as above. In short, it runs like this: as §1
A further assay concerns WPMY1-TUBA1B-RELA. The description is as above. In short, it runs like this:
as §1

Assay [10] concerns A549-TUBA1B-RELA. The assay can be described thus: lowest phenotypically active concentration; higher = less potent. In outline:
as §1

Each structure is given as a SMILES string. Structures can show the parent of a compound that is named as a salt.

With `O=C1/C(=C\c2ccncc2)CCC/C1=C\c1ccncc1`, the “lowest phenotypically active concentration” value with A549-ACTB-RAB5A [1] was found to be 3 µM; in the assay on A549-GM130-SQSTM1 [2] it was 3 µM; in the assay on HepG2-ACTB-RAB5A [3], 9 µM; with WPMY1-GM130-SQSTM1 [4] it was 3 µM. Also, the phenotypically active with A549-ACTB-RAB5A [5] is 1 (active); in the assay on A549-CANX-COX4, 1 (active); in the assay on A549-GM130-SQSTM1 [6] it was 1 (active); with A549-TP53BP1-CLTA, 0 (inactive); in the assay on A549-TUBA1B-RELA [7], 0 (inactive); with HepG2-ACTB-RAB5A [8], 1 (active). Further, the phenotypically active with HepG2-CANX-COX4, with HepG2-GM130-SQSTM1, with HepG2-TP53BP1-CLTA, in the assay with HepG2-TUBA1B-RELA, in the assay on WPMY1-ACTB-RAB5A and in the assay on WPMY1-CANX-COX4 was 1 (active) throughout. Also, the phenotypically active in the assay on WPMY1-GM130-SQSTM1 [9], in the assay on WPMY1-TP53BP1-CLTA and in the assay on WPMY1-TUBA1B-RELA was 1 (active) in each case.

Consider `C[C@@H](Nc1ncnc2[nH]c(-c3ccc(O)cc3)cc12)c1ccccc1` [PKI 166 hydrochloride], for which the “lowest phenotypically active concentration” value in the assay on A549-ACTB-RAB5A [1], in the assay with A549-GM130-SQSTM1 [2], in the assay on A549-TUBA1B-RELA [10] and with WPMY1-GM130-SQSTM1 [4] was 3 µM throughout. Further, the phenotypically active is 1 (active) with A549-ACTB-RAB5A [5]; 1 (active) in the assay with A549-CANX-COX4; 1 (active) with A549-GM130-SQSTM1 [6]; 1 (active) with A549-TP53BP1-CLTA; 1 (active) with A549-TUBA1B-RELA [7]; 0 (inactive) with HepG2-ACTB-RAB5A [8]. For the same compound, the phenotypically active in the assay on HepG2-CANX-COX4 is 1 (active); with HepG2-GM130-SQSTM1 it was 0 (inactive); in the assay on HepG2-TP53BP1-CLTA, 1 (active); with HepG2-TUBA1B-RELA, 1 (active); in the assay on WPMY1-ACTB-RAB5A, 1 (active); in the assay on WPMY1-CANX-COX4 it was 1 (active). In addition, the phenotypically active in the assay on WPMY1-GM130-SQSTM1 [9], in the assay with WPMY1-TP53BP1-CLTA and in the assay on WPMY1-TUBA1B-RELA was 1 (active) in each case.

Turning to `Cc1nnc(-c2ccc3occ(-c4ccc(S(C)=O)cc4)c3c2)o1` (stereo not drawn), the “lowest phenotypically active concentration” value in the assay on A549-ACTB-RAB5A [1], in the assay on A549-GM130-SQSTM1 [2], in the assay on HepG2-ACTB-RAB5A [3] and in the assay on WPMY1-GM130-SQSTM1 [4] was 9 µM throughout. The phenotypically active was 1 (active) with A549-ACTB-RAB5A [5]; 1 (active) in the assay with A549-CANX-COX4; 1 (active) with A549-GM130-SQSTM1 [6]; 1 (active) in the assay with A549-TP53BP1-CLTA; 0 (inactive) with A549-TUBA1B-RELA [7]; 1 (active) with HepG2-ACTB-RAB5A [8]. For the same compound, the phenotypically active in the assay on HepG2-CANX-COX4 is 1 (active); with HepG2-GM130-SQSTM1, 1 (active); in the assay on HepG2-TP53BP1-CLTA it was 0 (inactive); in the assay with HepG2-TUBA1B-RELA, 1 (active); in the assay on WPMY1-ACTB-RAB5A, 1 (active); in the assay on WPMY1-CANX-COX4 it was 1 (active). For the same compound, the phenotypically active was 1 (active) in the assay with WPMY1-GM130-SQSTM1 [9], 1 (active) with WPMY1-TP53BP1-CLTA and 0 (inactive) with WPMY1-TUBA1B-RELA.

Turning to `CCCOc1ccc(CCc2nc3cc(-c4c(C)noc4C)ccc3n2CCN2CCOCC2)cc1`, the “lowest phenotypically active concentration” value in the assay on A549-ACTB-RAB5A [1] and in the assay with HepG2-ACTB-RAB5A [3] was 9 µM each time. In addition, the phenotypically active is 1 (active) in the assay with A549-ACTB-RAB5A [5]; 1 (active) in the assay with A549-CANX-COX4; 0 (inactive) with A549-GM130-SQSTM1 [6]; 0 (inactive) with A549-TP53BP1-CLTA; 0 (inactive) in the assay on A549-TUBA1B-RELA [7]; 1 (active) in the assay with HepG2-ACTB-RAB5A [8]. The phenotypically active was 1 (active) with HepG2-CANX-COX4; 0 (inactive) in the assay with HepG2-GM130-SQSTM1; 1 (active) in the assay with HepG2-TP53BP1-CLTA; 0 (inactive) in the assay on HepG2-TUBA1B-RELA; 0 (inactive) in the assay on WPMY1-ACTB-RAB5A; 0 (inactive) with WPMY1-CANX-COX4. For the same compound, the phenotypically active in the assay on WPMY1-GM130-SQSTM1 [9], in the assay with WPMY1-TP53BP1-CLTA and with WPMY1-TUBA1B-RELA was 0 (inactive) in each case.

Regarding `N#C/C(=C/c1ccc(O)c(O)c1)C(=O)NCCCCc1ccccc1`, the “lowest phenotypically active concentration” value in the assay on A549-ACTB-RAB5A [1], in the assay on A549-GM130-SQSTM1 [2], in the assay with A549-TUBA1B-RELA [10], in the assay with HepG2-ACTB-RAB5A [3] and with WPMY1-GM130-SQSTM1 [4] was 9 µM throughout. The phenotypically active in the assay with A549-ACTB-RAB5A [5] was 1 (active); in the assay with A549-CANX-COX4, 1 (active); with A549-GM130-SQSTM1 [6] it was 1 (active); in the assay on A549-TP53BP1-CLTA it was 0 (inactive); in the assay with A549-TUBA1B-RELA [7], 1 (active); in the assay with HepG2-ACTB-RAB5A [8], 1 (active). The phenotypically active with HepG2-CANX-COX4 was 1 (active); with HepG2-GM130-SQSTM1, 1 (active); with HepG2-TP53BP1-CLTA, 1 (active); with HepG2-TUBA1B-RELA, 0 (inactive); with WPMY1-ACTB-RAB5A, 1 (active); in the assay on WPMY1-CANX-COX4 it was 1 (active). Also, the phenotypically active in the assay with WPMY1-GM130-SQSTM1 [9], in the assay on WPMY1-TP53BP1-CLTA and in the assay with WPMY1-TUBA1B-RELA was 1 (active) in each case.

For the compound `COc1ccc(-c2cnc(-c3cccc4c3-c3ccccc3C4=O)o2)cc1`, the “lowest phenotypically active concentration” value with A549-ACTB-RAB5A [1], with A549-GM130-SQSTM1 [2], with A549-TUBA1B-RELA [10] and in the assay with WPMY1-GM130-SQSTM1 [4] was at most 0.3 µM throughout. Moreover, the phenotypically active in the assay with A549-ACTB-RAB5A [5] was 1 (active); in the assay with A549-CANX-COX4 it was 1 (active); in the assay with A549-GM130-SQSTM1 [6], 1 (active); in the assay on A549-TP53BP1-CLTA it was 1 (active); in the assay with A549-TUBA1B-RELA [7] it was 1 (active); in the assay on HepG2-ACTB-RAB5A [8], 0 (inactive). Moreover, the phenotypically active with HepG2-CANX-COX4 is 0 (inactive); with HepG2-GM130-SQSTM1 it was 0 (inactive); in the assay with HepG2-TP53BP1-CLTA it was 0 (inactive); with HepG2-TUBA1B-RELA it was 0 (inactive); in the assay with WPMY1-ACTB-RAB5A, 1 (active); in the assay on WPMY1-CANX-COX4, 1 (active). For the same compound, the phenotypically active in the assay on WPMY1-GM130-SQSTM1 [9], in the assay with WPMY1-TP53BP1-CLTA and in the assay with WPMY1-TUBA1B-RELA was 1 (active) throughout.
